Experimental findings from PubChem BioAssay (EPA / NIEHS) are described below.

Experiment [1] has as its target rat Peripheral-type Benzodiazepine Receptor (PBR), Tspo (gene 24230) (UniProt P16257). The experiment in a line: NVS_MP_rPBR: NovaScreen (NVS) Membrane Protein Assay for rat Peripheral-type Benzodiazepine Receptor (PBR) (AID 2283335). The method, boiled down:
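Single-concentration duplicate screening at 25 uM preceded concentration-series retesting of actives. Binding of a specific radioligand to rat kidney membrane PBR was read by filtration radiodetection after 1 h, with plate-wise positive and negative controls.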

The target of experiment [2] is Estrogen receptor (Homo sapiens) (UniProt P03372). The experiment in a line: NVS_NR_hER: NovaScreen (NVS) Nuclear Receptor Binding Assay for human Estrogen Receptor (ER) (AID 2283348). The method, boiled down:
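MCF7-derived receptor extract, radiolabelled ligand, competitive displacement. Read: scintillation counts at 18 h. DMSO = negative control/baseline. Primary 25 uM duplicate; follow-up concentration–response.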

Experiment [3] shares this target. The experiment is described as follows: OT_ER_ERaERa_1440: Odyssey Thera (OT) 24-hour HEK293T Protein-Complementation Assay for Estrogen Receptor-alpha/-alpha Homodimer (AID 2283349).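 Further: hits raise fluorescence above DMSO for agonists and antagonists alike.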 The method, boiled down:
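Cells (HEK293T) carrying the fragment-tagged ERα LBD (aa 310-547) pair are treated with chemical for 24 hours. Nuclear and/or cytoplasmic fluorescence is then quantified on a laser scanning cytometer. Activity is scored as signal gain against DMSO.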

Experiment [4] shares this target. The experiment in a line: OT_ER_ERaERa_0480: Odyssey Thera (OT) 8-hour HEK293T Protein-Complementation Assay for Estrogen Receptor-alpha/-alpha Homodimer (AID 2283351).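 Further: rise in fluorescence from reassembled reporter fragments on ERα LBD homodimer in nucleus or whole cell.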 Put shortly: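 Read-out: fluorescence intensity rise relative to DMSO, nuclear for agonists, nuclear plus cytoplasmic for antagonists. Construct is the ERα LBD (aa 310-547) homodimer fragment-complementation pair, stably expressed in HEK293T; exposure 8 h.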

In experiment [5] the target is Androgen Receptor/SRC-1 Co-activator, AR (gene 367) (UniProt P10275). The experiment in a line: OT_AR_ARSRC1_0960: Odyssey Thera (OT) 16-hour HEK293T Protein-Complementation Assay for Androgen Receptor/SRC-1 Co-activator (AID 2283353).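 Further: actives raise the signal above DMSO so potency reflects increased AR and SRC-1 complex.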 The method, boiled down: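 Readout: 488 nm nuclear-to-cytoplasmic fluorescence ratio from imaging of at least 400 cells per image, 16 h post-dose. Reporter is Venus YFP complementation between AR and SRC-1 fusions, stably expressed in HEK293T; activity scored upward relative to DMSO.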

Experiment [6] has as its target Estrogen receptor (Homo sapiens) + Estrogen receptor beta (Homo sapiens) (UniProt P03372+Q92731). The experiment in a line: OT_ER_ERaERb_1440: Odyssey Thera (OT) 24-hour HEK293T Protein-Complementation Assay for Estrogen Receptor-alpha/-beta Homodimer (AID 2283356).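 Further: heteromer of ER alpha and ER beta binding domains; hits raise reporter fluorescence and both agonists and antagonists give an increase.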 Put shortly: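 Readout: mean fluorescence intensity in nucleus (agonists) or nucleus plus cytoplasm (antagonists), read by laser scanning cytometer after 24 h compound exposure of HEK293T cells carrying ERα/ERβ LBD fragment-complementation constructs; DMSO baseline.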

Experiment [7] concerns the target human Constitutive Androstane Receptor (CAR), NR1I3 (gene 9970) (UniProt Q14994). The experiment in a line: NVS_NR_hCAR_Antagonist: NovaScreen (NVS) Nuclear Receptor Binding Assay for human Constitutive Androstane Receptor Antagonism (CAR) (AID 2283344). Put shortly:
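Single 25 uM duplicate primary screen, with concentration-series follow-up on actives. Cell-free binding format run in antagonist mode, TR-FRET signal taken 1 h post-dose; activity is signal loss relative to DMSO.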

In experiment [8] the target is Bile acid receptor (Homo sapiens) (UniProt Q96RI1). The experiment is described as follows: NVS_NR_hFXR_Antagonist: NovaScreen (NVS) Nuclear Receptor Binding Assay for human Farnesoid X Receptor Antagonism (FXR) (AID 2283350). The method, boiled down: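 Antagonist-format time-resolved FRET binding assay with extracted human receptor protein, read 1 hour after compound addition. Compounds first screened at 25 uM in duplicate, then actives tested in concentration series, with loss of signal relative to DMSO.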

Experiment [9] addresses Estrogen receptor beta (Homo sapiens) (UniProt Q92731). The experiment in a line: OT_ER_ERbERb_0480: Odyssey Thera (OT) 8-hour HEK293T Protein-Complementation Assay for Estrogen Receptor-beta/-beta Homodimer (AID 2283357).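 Further: active means signal gain over DMSO baseline.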 The method, boiled down: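 Homodimerization of ER-beta LBD measured by protein-fragment complementation in HEK293T; 8 h dosing; fixed, Draq5 counterstain; fluorescence intensity gain over DMSO baseline, positive fitting direction; laser scanning cytometry.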

In a further experiment the test system is NCBI gene 100848466. The experiment in a line: NVS_NR_bPR: NovaScreen (NVS) Nuclear Receptor Binding Assay for bovine Progextron Receptor (PR) (AID 2283343). The method, boiled down: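 Scintillation counts of bound radioligand were read 18 hours after chemical addition to membranes extracted from bovine uterus. Displacement was scored as loss of signal relative to DMSO controls. Screening began at 25 uM in duplicate.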

The nature of experiment [10]: NVS_IC_rCaBTZCHL: NovaScreen (NVS) Ion Channel Assay for Calcium Channel, Type L, Benzothiazepine Site (CaBTZCHL) (AID 2283337). The method, boiled down:
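Rat cortical membrane preparation, cell-free. Radioligand displaced by test chemical; 1.5 h incubation; filtration, scintillation count. DMSO = negative control/baseline. Primary: duplicate, 25 uM; secondary: concentration series.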

For experiment [11], the system named is guinea pig Histamine Receptor (H2), gene 100729734. The experiment is described as follows: NVS_GPCR_gH2: NovaScreen (NVS) G Protein-Coupled Receptor Assay for guinea pig Histamine Receptor (H2) (AID 2283342). The method, boiled down: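 Guinea pig striatal membrane preparation with specific radioligand; bound counts measured by filtration and scintillation 1 h post-dosing, DMSO as baseline. Chemicals passing a 25 uM duplicate screen were titrated to a 50 uM maximum.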

Experiment [12] has as its target Small conductance calcium-activated potassium channel protein 1 (Rattus norvegicus) (UniProt P70606). The experiment in a line: NVS_IC_rKCaCh: NovaScreen (NVS) Ion Channel Assay for rat Potassium Channel, Ca2+ Act., VI (KCaCh) (AID 2283336). The method, boiled down:
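Filter-based scintillation counting of radioligand bound to rat forebrain membrane preparations, measured 1 h after compound addition. Primary screen used 25 uM in duplicate, with concentration-response follow-up; signal decrease relative to DMSO marks activity.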

The target of experiment [13] is rat Glutamate, MK-801 Agonist Site (GluNMDA_MK801), Grin1 (gene 24408) (UniProt P35439). The experiment in a line: NVS_LGIC_rGluNMDA_MK801_Agonist: NovaScreen (NVS) Ligand-Gated Ion Channel Assay for rat Glutamate, MK-801 Agonist Site (GluNMDA_MK801) (AID 2283340). The method, boiled down: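 Rat forebrain membrane preparation; MK-801-site radioligand binding read by filtration and scintillation after 1.5 h. Single-point 25 uM duplicate screen, followed by singleton concentration series to 50 uM max; DMSO baseline.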

The target in experiment [14] is rat Glycine Receptor, Strychnine-sensitive (GlyRStrySens), Glra1 (gene 25674) (UniProt P07727). The experiment in a line: NVS_LGIC_rGlyRStrySens: NovaScreen (NVS) Ligand-Gated Ion Channel Assay for rat Glycine Receptor, Strychnine-sensitive (GlyRStrySens) (AID 2283341). Put shortly:
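Radioligand displacement on rat spinal cord membranes, 1 hr, filter scintillation read-out. Single-concentration duplicate screen at 25 uM; chemicals meeting threshold (e.g., 30% inhibition) rerun in concentration-response up to 50 uM. Loss of binding fitted versus DMSO.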

Experiment [15] deals with chimpanzee Androgen Receptor (AR), AR (gene 747460) (UniProt O97775). The experiment in a line: NVS_NR_cAR: NovaScreen (NVS) Nuclear Receptor Binding Assay for chimpanzee Androgen Receptor (AR) (AID 2283346).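 Further: radioligand displacement from AR measured by scintillation counting in a cell-free assay.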 Put shortly:
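Radioligand binding to chimpanzee AR expressed in Sf9/Sf21 cells, cell-free, measured 72 h after dosing by lysate-based scintillation counting. Loss of signal vs DMSO; initial duplicate screen at 25 uM, actives retested in concentration series.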

Experiment [16] deals with bovine Estrogen Receptor (ER), ESR1 (gene 407238) (UniProt P49884). The experiment is described as follows: NVS_NR_bER: NovaScreen (NVS) Nuclear Receptor Binding Assay for bovine Estrogen Receptor (ER) (AID 2283345).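 Further: actives lower the bound radioligand count which means they displace the ER ligand.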 The method, boiled down:
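Displacement of a radioligand from estrogen receptor in bovine uterine membrane preparations; scintillation signal taken at 18 hours, DMSO as baseline. Single-concentration duplicates (25 uM) preceded concentration-response follow-up of actives.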

Molecules are shown by their SMILES. Inconclusive results are not listed. The source made the active and inactive calls. How the source made its calls: active means hit-call score of the fitted dose curve at least 0.9, where 1 is the maximum; inconclusive means response in the unintended direction; inactive means score below 0.9.

Chain of Estrogen receptor beta (Homo sapiens) (Q92731 whole entry, looked up, the tested form may be a part): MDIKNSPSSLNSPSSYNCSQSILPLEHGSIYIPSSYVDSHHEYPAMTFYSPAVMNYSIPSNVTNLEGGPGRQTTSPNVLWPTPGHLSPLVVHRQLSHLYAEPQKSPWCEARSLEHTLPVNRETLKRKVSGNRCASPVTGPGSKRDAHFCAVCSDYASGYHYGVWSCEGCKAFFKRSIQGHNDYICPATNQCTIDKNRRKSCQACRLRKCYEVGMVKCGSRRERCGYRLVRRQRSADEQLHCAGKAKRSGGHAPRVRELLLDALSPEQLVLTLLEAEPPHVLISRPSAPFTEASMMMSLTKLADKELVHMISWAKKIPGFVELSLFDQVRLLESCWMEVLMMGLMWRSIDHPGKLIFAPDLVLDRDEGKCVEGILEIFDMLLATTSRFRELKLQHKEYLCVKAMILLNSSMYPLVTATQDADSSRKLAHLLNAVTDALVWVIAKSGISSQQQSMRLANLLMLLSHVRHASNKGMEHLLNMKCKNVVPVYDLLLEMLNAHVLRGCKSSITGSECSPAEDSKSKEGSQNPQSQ
Chain of human Constitutive Androstane Receptor (CAR), NR1I3 (gene 9970) (Q14994 whole entry, looked up): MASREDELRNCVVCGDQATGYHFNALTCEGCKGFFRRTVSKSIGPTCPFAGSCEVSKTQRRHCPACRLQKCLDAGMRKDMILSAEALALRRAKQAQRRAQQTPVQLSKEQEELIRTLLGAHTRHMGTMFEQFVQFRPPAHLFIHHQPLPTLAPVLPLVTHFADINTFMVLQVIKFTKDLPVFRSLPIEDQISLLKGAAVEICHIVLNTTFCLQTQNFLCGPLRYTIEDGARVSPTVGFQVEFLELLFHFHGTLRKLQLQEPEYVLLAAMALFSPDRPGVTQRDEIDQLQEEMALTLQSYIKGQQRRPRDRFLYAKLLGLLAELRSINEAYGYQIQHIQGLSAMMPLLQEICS
Chain of Estrogen receptor (Homo sapiens) (P03372 whole entry, looked up): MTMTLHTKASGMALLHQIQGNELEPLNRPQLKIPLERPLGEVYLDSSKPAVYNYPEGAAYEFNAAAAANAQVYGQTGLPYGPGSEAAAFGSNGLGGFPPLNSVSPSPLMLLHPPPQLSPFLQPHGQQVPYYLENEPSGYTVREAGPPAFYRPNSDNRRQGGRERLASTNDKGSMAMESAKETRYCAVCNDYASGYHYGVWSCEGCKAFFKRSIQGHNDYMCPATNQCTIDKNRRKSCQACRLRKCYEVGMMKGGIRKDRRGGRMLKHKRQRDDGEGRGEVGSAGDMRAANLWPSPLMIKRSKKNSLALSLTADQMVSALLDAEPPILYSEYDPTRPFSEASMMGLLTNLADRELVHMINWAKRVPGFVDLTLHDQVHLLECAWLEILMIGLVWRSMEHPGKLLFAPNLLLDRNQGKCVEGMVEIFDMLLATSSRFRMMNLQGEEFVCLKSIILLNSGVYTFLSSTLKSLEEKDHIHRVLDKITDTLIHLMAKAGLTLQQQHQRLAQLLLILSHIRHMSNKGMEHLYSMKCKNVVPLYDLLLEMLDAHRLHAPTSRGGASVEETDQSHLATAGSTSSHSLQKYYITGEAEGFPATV
Chain of rat Peripheral-type Benzodiazepine Receptor (PBR), Tspo (gene 24230) (P16257 whole entry, looked up): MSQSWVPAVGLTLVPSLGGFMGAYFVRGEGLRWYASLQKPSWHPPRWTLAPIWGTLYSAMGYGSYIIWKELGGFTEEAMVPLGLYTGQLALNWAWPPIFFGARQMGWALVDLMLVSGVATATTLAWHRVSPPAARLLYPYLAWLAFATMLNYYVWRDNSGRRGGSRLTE
Chain of Small conductance calcium-activated potassium channel protein 1 (Rattus norvegicus) (P70606 whole entry, looked up): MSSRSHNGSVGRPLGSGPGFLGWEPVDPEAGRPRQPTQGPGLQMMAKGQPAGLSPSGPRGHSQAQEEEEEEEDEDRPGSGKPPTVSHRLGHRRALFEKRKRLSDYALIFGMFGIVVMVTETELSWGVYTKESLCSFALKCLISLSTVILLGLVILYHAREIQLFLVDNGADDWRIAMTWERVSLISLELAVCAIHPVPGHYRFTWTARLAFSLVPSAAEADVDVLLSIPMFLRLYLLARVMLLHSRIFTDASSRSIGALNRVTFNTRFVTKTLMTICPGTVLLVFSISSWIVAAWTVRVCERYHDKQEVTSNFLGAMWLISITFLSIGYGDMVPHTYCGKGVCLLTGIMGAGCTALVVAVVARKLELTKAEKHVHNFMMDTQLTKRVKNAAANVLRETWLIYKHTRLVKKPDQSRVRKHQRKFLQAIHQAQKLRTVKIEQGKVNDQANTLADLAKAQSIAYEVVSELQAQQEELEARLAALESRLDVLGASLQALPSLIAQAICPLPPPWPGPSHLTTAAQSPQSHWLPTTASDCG
Chain of chimpanzee Androgen Receptor (AR), AR (gene 747460) (O97775 whole entry, looked up): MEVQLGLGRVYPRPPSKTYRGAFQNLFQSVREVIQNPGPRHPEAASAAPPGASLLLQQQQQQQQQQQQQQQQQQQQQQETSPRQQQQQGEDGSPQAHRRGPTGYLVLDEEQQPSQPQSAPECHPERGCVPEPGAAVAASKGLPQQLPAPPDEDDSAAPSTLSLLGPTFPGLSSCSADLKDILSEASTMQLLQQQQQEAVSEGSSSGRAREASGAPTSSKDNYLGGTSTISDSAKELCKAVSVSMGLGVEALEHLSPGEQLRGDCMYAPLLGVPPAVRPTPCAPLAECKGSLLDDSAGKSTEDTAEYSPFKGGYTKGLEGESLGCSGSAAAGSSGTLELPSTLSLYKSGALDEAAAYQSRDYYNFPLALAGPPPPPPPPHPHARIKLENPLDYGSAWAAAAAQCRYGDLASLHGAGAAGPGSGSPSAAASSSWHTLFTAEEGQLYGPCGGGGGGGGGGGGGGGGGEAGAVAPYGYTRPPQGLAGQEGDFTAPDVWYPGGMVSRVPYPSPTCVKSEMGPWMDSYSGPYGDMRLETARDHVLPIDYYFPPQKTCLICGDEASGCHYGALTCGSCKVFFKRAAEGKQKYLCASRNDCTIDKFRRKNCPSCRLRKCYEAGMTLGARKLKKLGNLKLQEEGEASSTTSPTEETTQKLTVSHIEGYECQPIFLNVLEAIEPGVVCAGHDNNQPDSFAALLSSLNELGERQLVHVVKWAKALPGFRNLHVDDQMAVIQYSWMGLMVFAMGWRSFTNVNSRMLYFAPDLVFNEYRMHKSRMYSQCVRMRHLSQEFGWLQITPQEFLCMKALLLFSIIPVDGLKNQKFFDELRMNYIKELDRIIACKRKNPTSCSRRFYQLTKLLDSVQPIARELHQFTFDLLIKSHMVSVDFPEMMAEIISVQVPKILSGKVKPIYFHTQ
Chain of Androgen Receptor/SRC-1 Co-activator, AR (gene 367) (P10275 whole entry, looked up, the tested form may be a part): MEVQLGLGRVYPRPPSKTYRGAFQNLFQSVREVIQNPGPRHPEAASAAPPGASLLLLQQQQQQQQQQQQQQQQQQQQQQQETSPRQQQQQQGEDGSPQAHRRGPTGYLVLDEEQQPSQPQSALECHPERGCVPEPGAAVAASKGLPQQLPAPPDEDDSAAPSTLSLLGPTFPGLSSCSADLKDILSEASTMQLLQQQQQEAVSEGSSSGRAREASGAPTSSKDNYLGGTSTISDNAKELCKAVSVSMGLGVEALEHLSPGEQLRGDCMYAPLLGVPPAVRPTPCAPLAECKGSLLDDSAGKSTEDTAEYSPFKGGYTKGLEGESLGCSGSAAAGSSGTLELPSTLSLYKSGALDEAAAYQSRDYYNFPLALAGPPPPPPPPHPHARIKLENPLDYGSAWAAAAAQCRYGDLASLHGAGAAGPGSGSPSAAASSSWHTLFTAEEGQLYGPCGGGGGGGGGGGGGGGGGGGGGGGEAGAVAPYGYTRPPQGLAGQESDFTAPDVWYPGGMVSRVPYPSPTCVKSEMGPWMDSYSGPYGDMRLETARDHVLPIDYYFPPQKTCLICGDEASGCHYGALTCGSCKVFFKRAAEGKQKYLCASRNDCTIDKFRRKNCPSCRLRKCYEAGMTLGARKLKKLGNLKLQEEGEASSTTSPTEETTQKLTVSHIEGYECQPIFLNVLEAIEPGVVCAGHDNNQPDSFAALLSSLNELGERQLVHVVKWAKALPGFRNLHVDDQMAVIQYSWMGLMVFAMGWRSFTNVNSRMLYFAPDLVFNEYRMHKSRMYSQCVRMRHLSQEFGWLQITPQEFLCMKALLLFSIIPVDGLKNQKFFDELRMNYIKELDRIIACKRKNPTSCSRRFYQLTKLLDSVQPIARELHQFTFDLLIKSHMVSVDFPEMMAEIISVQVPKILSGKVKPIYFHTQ
Chain of Estrogen receptor (Homo sapiens) + Estrogen receptor beta (Homo sapiens) (P03372 whole entry, looked up, the tested form may be a part): as the sequence (P03372 whole entry, looked up) above
Chain of Estrogen receptor (Homo sapiens) + Estrogen receptor beta (Homo sapiens) (Q92731 whole entry, looked up, the tested form may be a part): as the sequence (Q92731 whole entry, looked up, the tested form may be a part) above
Chain of rat Glycine Receptor, Strychnine-sensitive (GlyRStrySens), Glra1 (gene 25674) (P07727 whole entry, looked up): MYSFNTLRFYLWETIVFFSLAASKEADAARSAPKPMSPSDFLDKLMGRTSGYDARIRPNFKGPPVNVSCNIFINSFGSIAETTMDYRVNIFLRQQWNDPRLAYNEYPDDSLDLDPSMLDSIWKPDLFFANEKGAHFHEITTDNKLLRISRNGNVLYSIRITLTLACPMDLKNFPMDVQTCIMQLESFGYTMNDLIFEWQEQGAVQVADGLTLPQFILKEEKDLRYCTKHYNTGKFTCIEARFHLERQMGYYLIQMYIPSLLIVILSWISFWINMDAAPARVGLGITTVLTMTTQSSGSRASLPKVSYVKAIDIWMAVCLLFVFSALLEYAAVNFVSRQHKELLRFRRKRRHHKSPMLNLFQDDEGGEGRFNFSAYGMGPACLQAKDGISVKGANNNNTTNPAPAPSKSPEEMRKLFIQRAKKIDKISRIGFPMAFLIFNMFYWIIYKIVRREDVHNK

Usually AC50 stands for the concentration giving half of the maximal activity seen. `NC(=O)c1nc(-c2cccc(-c3cc(F)ccc3OCC(F)(F)C(F)(F)F)c2)n[nH]1`: the figures for the AC50 in experiment [1] and in [5] were 5.7 µM (active) and 50 µM (active), respectively. Further, the outcome in experiment [2], in experiment [3], in experiment [4] and in [6] was inactive.

For the molecule `CC(=O)N1CCN(c2ccc(OC[C@H]3CO[C@](Cn4ccnc4)(c4ccc(Cl)cc4Cl)O3)cc2)CC1`, the molecule was classed as inactive in experiment [7], in experiment [3], in experiment [4] and in [9]. Further, the concentration at half-maximal activity (AC50) in experiment [8] was 20.2 µM (active).

As to `Cc1ccc2oc(CN(Cc3ccccc3)C(=O)Nc3c(F)cc(F)cc3F)c(-c3ccc(Cl)cc3)c2c1`, in experiment [1], the half-maximal activity concentration (AC50) is 4.2 µM (active). For the same molecule, the molecule was classed as inactive (in the experiment on NCBI gene 100848466; in experiment [3]; in experiment [4]; in [6]; in experiment [9]).

As for `Clc1cc(Cl)c2c(c1)N=C1CCCCCN1C2`, the result in experiment [10], in [7], in experiment [3] and in experiment [4] was inactive. The AC50 in [11] is 1.85 µM (active).

Consider `CCCCCCCCCCCC[N+](C)(C)C`, for which the half-maximal activity concentration (AC50) in experiment [10] is 12.2 µM (active); in experiment [11], 19.6 µM (active). Also, the call in experiment [9] was inactive.

On to `COc1ccc2cc(S(=O)(=O)N[C@H](CC(=O)N[C@H](Cc3ccc(CN4[C@H](C)CCC[C@@H]4C)cc3)C(=O)N(C)C(C)C)c3ccc4c(c3)OCO4)ccc2c1`, for which the result in [12], in experiment [13], in experiment [3] and in [4] was inactive. The AC50 is 3.52 µM (active) in experiment [10], 0.128 µM (active) in experiment [14], 20.5 µM (active) in [11] and 10.8 µM (active) in experiment [15].

For the molecule `CN(C)C(=O)C1(N2CCCCC2)CCN(CC[C@@]2(c3ccc(Cl)c(Cl)c3)CN(C(=O)c3ccccc3)CCO2)CC1`, the outcome in experiment [12], in experiment [13], in experiment [7], in [2] and in [3] was inactive. In addition, the concentration at half-maximal activity (AC50) in [10] is 0.27 µM (active); in experiment [11], 1.08 µM (active); in experiment [15], 13.9 µM (active); in experiment [5], 11.8 µM (active).

With `CCCCCCCCN(C)CCCCCCCC`, the result in experiment [10], in experiment [16], in experiment [2], in experiment [3] and in experiment [4] was inactive. Further, the AC50 in [11] was 14.5 µM (active).
